# Most compounds without a hit are left out; they make up all but 21% or so of the library.
# Cycloheximide cs: counter-screen for Shiga toxin inhibitors: cycloheximide protein synthesis inhibition; cell reporter, cycloheximide protein synthesis inhibition counterscreen; AID 2314; hit rate 12% among 300,000; max response, %; in the data active = max response mostly above about 13%, no sharp cut-off; inactive = mostly below about 14%; note: read at 38.3 µM for the half of the compounds with a filed dose; 0% is about no effect
# HCV inhibitor: inhibitors of hepatitis C virus infection. Huh7.5.1 HCVcc-Cre infection, luciferase reporter, 44 h. Potency, µM (highest dose often 41.8 µM), for inactives: top-dose activity change, negative = inhibition, most hits filed as inhibitors. hit rate 3.4% among 340,000. AID 651820; note: potency is the fitted concentration of half-maximal effect; % is set by controls: 0 for no effect and ±100 for the full control effect
#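 Infectious HCV cell culture screen: compound-treated cells (1,000/well, pre-plated 4 h) are infected with HCVcc-Cre at roughly 0.5 moi and grown 44 h. Infection is quantified by luciferase signal after 15 min substrate incubation at room temperature.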
# Pf growth 96h: P. falciparum growth inhibition at 96 hour, primary screen for plastid delayed-death inhibitors; P. falciparum luciferase reporter growth, 96 h; Potency, µM (series often up to 28.7 µM), for inactives: at the highest dose activity change, negative = inhibition, usual class: inhibitors; hit rate 6.9% among 320,000; AID 504834; note: potency is the fitted concentration of half-maximal effect; % is set by controls: 0 for no effect and ±100 for the full control effect
#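 Luminescence readout: decreased luciferase signal marks inhibited growth of reporter-expressing P. falciparum in infected red cells (2% hematocrit, 0.05% parasitemia final), exposed to compound two generations (96 h, 37 C, 5% CO2).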
# Pf growth 48h: P. falciparum growth inhibition at 48 hours (one generation); AID 504832; P. falciparum luciferase growth in erythrocytes, 48 h; hit rate 5.9% among 310,000; Potency, µM (top dose mostly 28.7 µM), without a hit: at the top dose activity change, negative = inhibition, usual class: inhibitors; note: potency is the fitted concentration of half-maximal effect; % is set by controls: 0 for no effect and ±100 for the full control effect
#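 Growth was read as firefly luciferase luminescence after a 48 h, 37 C, 5% CO2 exposure of compounds to reporter-bearing P. falciparum cultures (0.1% parasitemia, 2% hematocrit final) in Albumax-supplemented RPMI 1640.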
# HCMV inh: human cytomegalovirus inhibition; hit rate 4.5% among 410,000; HFF cells, HCMV-luciferase reporter, 72 h; hits give low values; AID 1259415; activity change, negative = inhibition, % at 57.5 µM; in the data active = activity change below about -60%; inconclusive = no clear call, values can overlap the other calls; inactive = above about -39%; note: % is set by controls: 0 for no effect and ±100 for the full control effect
#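 Two compound doses tested in HFFs infected with HCMV-luciferase, MOI 1 PFU/cell, 72 h at 37C. Lysate luminescence read with OneGlo; data normalized against buffer-only and 10uM Salinomycin inhibitor controls.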
# Shiga inhibitor: inhibitors of Shiga toxin in Vero cells; inhibition, % at 38.7 µM; AID 2315; hit rate 9.2% among 290,000; Vero cells, Shiga toxin protein synthesis inhibition reporter; in the data active = inhibition mostly above about 28%, no sharp cut-off; inactive = mostly below about 43%; note: 0% is about no effect
# An asterisk follows results filed as active; i = inactive; ? = inconclusive; / = no result shown; [ ] = remark or other dose. Unless noted, calls come from the whole dose curve; as a rule, active = well fitted inhibition curve with a large enough effect; inconclusive = small, poorly fitted or top-dose-only effect, or another doubt; inactive = no such curve, though single readings can be large or run the other way.
SMILES,Cycloheximide cs,HCV inhibitor,Pf growth 96h,Pf growth 48h,HCMV inh,Shiga inhibitor
Cc1ccc(N(CC(=O)NCCc2ccc(Cl)cc2)S(=O)(=O)N(C)C)cc1,/,/,/,/,10.6,/
Nc1c(C(=O)NC2CCCC2)sc2nc(-c3cccs3)ccc12,21.9*,?,-90.7%,21.1%,-4.0,39.1
O=C(OCCN1CCOCC1)c1ccc(O)cc1,-0.8,-6.6%,121.2%,15.4%,42.5,/
CC(CN1CC(=O)NC(=O)C1)N1CC(=O)NC(=O)C1 (stereo not given),/,/,-7.6%,-2.9%,16.3,/
O=C(Nc1ccc(-c2cc(C(F)(F)F)nn2-c2ccccc2)cc1)c1cccc(F)c1,/,/,/,/,-94.7*,/
COC(=O)c1ccc(NC(=O)Nc2ccc(OC)cc2)cc1,23.7,-14.0%,-12.7%,-24.7%,?,60.0*
Cc1sc2ncn(CC(=O)N3CCC(C(N)=O)CC3)c(=O)c2c1S(=O)(=O)N1CCOCC1,-5.2,10.7%,-21.7%,-1.4%,-8.3,-9.0
CC(C)C(=O)N=c1sc2cccc(F)c2n1C,10.4*,-9.2%,22.6%,10.8%,-23.5,16.9
CC1CCC(CN2C(Nc3ccccc3)=NC[C@@H]2Cc2ccccc2)CC1 (stereo not given in full),/,7.94µM*,/,/,36.0,/
CCOC(=O)Cc1csc(NC(=O)CSc2nnc(C)n2C)n1,-5.6,6.5%,10.4µM*,11.4%,3.9,-4.4
O=C1C[C@@H](c2ccc(O)cc2)Oc2cc(O[C@@H]3O[C@H](CO)[C@@H](O)[C@H](O)[C@H]3O)cc(O)c21,6.7,/,/,/,/,-3.5
CCOC(=O)c1c(C)[nH]c(C)c1S(=O)(=O)N1CCC(C(=O)Nc2ccc(C)c(N(C)C)c2)CC1,/,/,/,/,-4.9,/
Cc1c(-n2c(SC(C)C(=O)NC(N)=O)nc3ccccc3c2=O)c(=O)n(-c2ccccc2)n1C (stereo not given),-2.5,11.2%,-13.2%,-10.0%,-23.1,2.1
O=C(N/N=C/c1c(O)n(CCc2ccccc2)c(=O)[nH]c1=O)c1ccncc1,-6.8,17.3%,?,-8.5%,-16.6,-14.8
Nc1ccccc1C(=O)N/N=C1\C2CN3CCN(C2)CC1(c1ccccc1)C3,50.4*,7.5%,7.1%,47.7%,-1.6,80.9*
COc1cc(NC(=O)COc2ccc(Cl)cc2)ccc1-c1cc2ccccc2oc1=O,-4.9,?,4.15µM*,?,42.6,-10.5
C[C@@H]1CN([C@@H](C)CO)C(=O)c2cc(Br)cnc2O[C@@H]1CN(C)C(=O)c1ccc(F)cc1,/,/,/,/,4.7,/
Cc1c(C(=O)N2CCN(c3ccccn3)CC2)oc2c(F)cccc12,19.9,13.1%,2.33µM*,10.4µM*,8.2,-6.4
Cc1cc(C)c(S(=O)(=O)N2CCN(Cc3nc4ccc(C)cc4o3)CC2)c(C)c1,/,/,/,/,-8.0,/
COc1ccc(Cl)cc1C(=O)NNC(=O)CNC(=O)c1ccc(C)s1,/,2.0%,/,/,-38.9,/
Clc1ncccc1-c1nnn(-c2ccccc2)n1,50.0*,?,153.0%,366.4%,105.1,56.3*
Nc1nc2ccc(O)cc2s1,5.0,-7.2%,10.4µM*,1.7%,42.4,9.5
Cc1ccc(/C=C/c2nc3ccccc3s2)s1,24.5*,-8.1%,/,75.5%,?,29.5
CN(Cc1ccc(N(C)C)cc1)C(=O)c1cc2ccccc2o1,28.0*,-11.6%,66.5%,28.0%,-6.9,68.1*
O=C(O)c1ccc2c(c1)C(=O)N(c1ccccc1-c1ccccc1)C2=O,-2.4,17.3%,-12.3%,11.8%,-15.7,10.0
SMILES,Cycloheximide cs,HCV inhibitor,Pf growth 96h,Pf growth 48h,HCMV inh,Shiga inhibitor
Cc1cc(C)c(S(=O)(=O)N2CCN(C(=O)c3c(C)nn(-c4ccccc4)c3Cl)CC2)c(C)c1,/,?,/,/,-72.0*,/
COc1cc(OC)cc(C2=Cc3ccc(OC)cc3C(CC(C)=O)N2c2ccc(-c3cccs3)cc2)c1 (stereo not given),/,/,/,/,-82.7*,/
O=C(Nc1nc(-c2ccc(Cl)cc2Cl)cs1)C1CCCO1 (stereo not given),9.3,?,55.6%,14.9%,-12.5,7.5
Cc1ccc(S(=O)(=O)NCCc2nc3ccccc3[nH]2)cc1,1.3,21.4%,?,8.9%,-17.4,-4.6
COc1ccc(CN(C)C(=O)Cc2ccc(OC)c(S(=O)(=O)N3CCOCC3)c2)cc1OC,/,6.2%,?,-17.0%,-19.1,/
COc1ccc(C(=O)NNC(=O)c2ccc(C)cc2)cc1S(=O)(=O)N1CCCC1,-8.1,7.8%,41.8%,11.7%,-20.6,19.4
C=CCn1cnc2c(c1=O)c1nc3ccccc3nc1n2-c1ccccc1,-1.1,/,5.86µM*,/,/,-3.7

# Screens from PubChem BioAssay.
